Consider 40 molecules from PubChem BioAssay.

Molecules are shown by their SMILES. Unmarked numbers belong to inactive results. How the calls were made is not given here.

Pantothenate synthetase (Mycobacterium tuberculosis (strain ATCC 25618 / H37Rv)), sequence (P9WIL5 whole entry, looked up): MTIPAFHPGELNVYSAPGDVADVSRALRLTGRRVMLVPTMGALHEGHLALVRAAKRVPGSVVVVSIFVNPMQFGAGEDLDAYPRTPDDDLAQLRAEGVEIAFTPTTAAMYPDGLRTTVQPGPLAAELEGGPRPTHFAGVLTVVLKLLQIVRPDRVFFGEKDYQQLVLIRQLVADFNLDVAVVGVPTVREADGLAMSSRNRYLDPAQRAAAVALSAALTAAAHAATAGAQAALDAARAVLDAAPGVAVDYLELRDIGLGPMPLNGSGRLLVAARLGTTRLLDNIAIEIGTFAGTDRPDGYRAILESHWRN

The assay has as its target Pantothenate synthetase (Mycobacterium tuberculosis (strain ATCC 25618 / H37Rv)) (UniProt P9WIL5). In words: Recombinant Mtb pantothenate synthetase (PanC) inhibitors, coupled enzyme, confirmatory (AID 375).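 Further: 0% = full reaction with vehicle and 100% = no enzyme background.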 As to conditions: coupled enzyme assay; at 10 µM, hits give high values.
Regarding `CCOC(=O)c1ccc2[nH]c(C)c(CN3CCN(C)CC3)c(=O)c2c1`, the inhibition is 0%.
For `COc1ccc(OC)c(C2=NOC(C(=O)Nc3c(C)n(C)n(-c4ccccc4)c3=O)C2)c1` (stereo not given), the inhibition is 2%.
Take `Cn1c(=O)n(C)c2cc(CNc3ccc(N4CCOCC4)c(C(=O)O)c3)ccc21`: the inhibition is 11%.
As to `COc1ccc(Oc2nc(Oc3ccc(OC)cc3)nc(Oc3ccc(OC)cc3)n2)cc1`, the inhibition was 0%.
For the molecule `COc1ccccc1-n1c(SCC(N)=O)nnc1-c1ccccc1`, the inhibition is 0%.
For the molecule `CSc1nnc(-c2nnc(SC)n2-c2ccccc2)n1-c1ccccc1`, the inhibition was 0%.
For the molecule `COc1ccc(/C(O)=C2/C(=O)C(=O)N(CCCN(C)C)C2c2ccco2)cc1Cl` (stereo not given), the inhibition is 0%.
In the case of `COC(=O)CSc1cc(C)nc(NC(C)=O)n1`, the inhibition was 4%.
In the case of `COc1ccc(-c2cc3nc4n(c(=O)c3s2)CCC4)cc1`, the inhibition is 8%.
`Cc1cc(=O)n2[nH]c(COc3ccccc3)nc2n1`: the inhibition is 6%.
In the case of `CN(C)c1ccc(-c2nn3c(-c4ccc(Cl)cc4Cl)nnc3s2)cc1`, the inhibition is 9%.
`Cc1cnc(C(=O)Nc2ccc(N3CCOCC3)cc2)cn1`: the inhibition is 4%.
With `Clc1ccc(Cl)c(-c2nn3c(COc4ccccc4)nnc3s2)c1`, the inhibition was 4%.
Under `CCN1C(=O)OC2(CCCCC2)C1(C)O` (stereo not given) stands 0%; under `COc1ccc(S(=O)(=O)Nc2cc(C)on2)cc1OC`, 0%.
Under `O=C(NCCSc1c[nH]c2ccccc12)c1ccc(Br)o1` stands 1%.
For `COc1ccc(CCNC(=O)c2cc(C(C)C)on2)cc1OC`, the inhibition was 1%.
On to `Cc1nnc(N(Cc2ccco2)C(=O)c2cccc(C#N)c2)s1`, for which the inhibition was 2%.
For the molecule `O=C(NCCCN1CCN(Cc2ccccc2)CC1)C1CCN(c2nnc(-n3cccc3)s2)CC1`, the inhibition is 0%.
In the case of `CCN1CCN(c2nc3c(c(=O)n(C)c(=O)n3C)n2Cc2cccc3ccccc23)CC1`, the inhibition was 0%.
Under `CN(C)c1nc(N)nc(CSc2nnnn2-c2cccc3ccccc23)n1` stands 0%.
`Cc1ccc2nc(-c3ccc4c(c3)OCCO4)cc(C(=O)O)c2c1`: the inhibition was 0%.
As for `COc1ccc(S(=O)(=O)Cc2ccc(C(=O)N3CCN(Cc4ccccc4)CC3)o2)cc1`, the inhibition is 0%.
Under `S=c1[nH]nc(-c2ccccc2)n1C1C=CCCC1` (stereo not given) stands 0%.
With `O=C(c1cc(S(=O)(=O)N2CCOCC2)ccc1F)N1CCCc2ccccc21`, the inhibition was 1%.
Under `COC(=O)Nc1sc2c(c1C(=O)N1CCOCC1)CCC(C)C2` (stereo not given) stands 0%; under `Cc1cc2c(cc1C)-c1nnnn1C(C)(C)C2`, 4%; under `COC(=O)Cn1c(=O)c2c(nc3n2CC(C)CN3c2ccc(C)c(C)c2)n(C)c1=O` (stereo not given), 4%.
For `Cc1ccccc1NC(=O)CSc1nc(N)c(C#N)c(-c2cccs2)c1C#N`, the inhibition is 0%.
Regarding `COc1ccc(C(CC(=O)O)NC(=O)c2ccccc2)cc1OC` (stereo not given), the inhibition is 0%.
As for `COc1cc2[nH]c(=O)c(C(=O)NCCCN3CCCCC3)c(O)c2cc1OC`, the inhibition is 3%.
For the molecule `c1cncc(-c2nnc3n2N=C(c2cccs2)CS3)c1`, the inhibition was 6%.
Under `Cc1cccc(OCC(=O)N2CCN(C(=O)Cc3ccccc3)CC2)c1` stands 1%; under `COc1ccc(OC)c(C(=O)c2coc3ccc(O)c(CN4CCOCC4)c23)c1`, 0%.
As for `COC(=O)c1ccc(CSc2nc3ccccc3c(=O)n2Cc2ccco2)o1`, the inhibition was 6%.
Turning to `COc1cc2c(cc1OC)C(C)N(C(=O)c1cc3n(n1)C(C(F)(F)F)CC(c1ccco1)N3)CC2` (stereo not given), the inhibition is 6%.
For the molecule `CN(C)S(=O)(=O)c1ccc(S(=O)(=O)Nc2ccc3c(c2)oc2ccccc23)cc1`, the inhibition is 0%.
For the molecule `CCCC(=O)Nc1ccc(C(=O)O)cc1NC(=O)CCC`, the inhibition is 0%.
Regarding `CCn1cc(C2=NOC(C(=O)Nc3c(C)nn(Cc4ccc(F)cc4)c3C)C2)c(C)n1` (stereo not given), the inhibition was 0%.
Under `O=C(CCN1CCc2ccccc2C1)Nc1ccc2c(c1)OCO2` stands 0%.
